In the library only some 0.63% were active in any assay of this set; here they are far more common.
Pin1 inhibitor – qHTS Assay to Find Inhibitors of Pin1; Potency, µM (titrated, usually from 115 µM), for inactives: at the top dose activity, negative = inhibition, actives largely listed as inhibitors; Pin1 FP peptide displacement, HiFluor488, 10 min; Peptidyl-prolyl cis-trans isomerase NIMA-interacting 1 (Homo sapiens), Q13526; actives 0.009% (n = 390,000); active means well fitted inhibition curve with a large enough effect in the polarisation, with a control signal flat, not every such curve was filed as active; inconclusive means small, poorly fitted or top-dose-only effect, or effect the other way, or a change in a side signal; inactive means no such curve, though single readings can be large or run the other way; the % refers to the polarisation; further: potency means the concentration at half of the fitted maximal effect; on the % scale 0 is the no-effect control and ±100 the full control effect
TCR activator – Activators of T cell receptors: qHTS campaign; primary human leukocytes, anti-CD3, IL-2 HTRF, 48 h; Potency, µM (top dose mostly 9.22 µM), inactives show top-dose activation of IL-2 secretion, hits mostly activators; 330,000 tested, under 10 active; AID 504894, 2011; active means well fitted activation curve with a large enough effect; inconclusive means small, poorly fitted or top-dose-only effect, or another doubt; inactive means no such curve, though single readings can be large or run the other way; further: % of control where 0% means no effect
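Activity was scored as IL-2 release from primary human leukocytes given only a TCR signal (a-CD3 beads) plus compound for 48 hr. Detection used a two-antibody HTRF format read at 665nm.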
gsp antagonist – qHTS for Antagonists of gsp, the Etiologic Mutation Responsible for Fibrous Dysplasia/McCune-Albright Syndrome: qHTS; gsp-mutant cells, cAMP HTRF, 30 min; Potency, µM (top dose mostly 76.9 µM), inactives show at the highest dose activity change, negative = inhibition, actives largely listed as inhibitors; actives 0.4% (n = 340,000); AID 624288, 2012; calls by dose curve; cell line not stated here;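 further: intracellular cAMP measured with PDE inhibitor Ro 20-1724 present during compound exposure; potency means the concentration at half of the fitted maximal effect; on the % scale 0 is the no-effect control and ±100 the full control effect; nearly all actives have a fitted effect of over 65% in size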
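G418-selected cells were plated in DMEM/10% FBS for 16-24 h at 37C, then treated with compounds plus the PDE inhibitor […] (300 uM solution added) for 30 min at 37C. Intracellular cAMP was measured by HTRF after 30 min lysis at room temperature.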
TSHR antagonist – Antagonists of the Thyroid Stimulating Hormone Receptor: HTS campaign; Thyrotropin receptor (Homo sapiens), P16473; TSHR-expressing cells, TSH-stimulated cAMP HTRF, 2 h; hits give low values; activity change, negative = inhibition, % at 11.5 µM; actives 0.2% (n = 330,000); AID 504810, 2011;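 active means activity change below a set negative limit, meaning inhibition stronger than a set level, cut at about -70% in these data; inconclusive means activity change between two set negative limits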; further: on the % scale 0 is the no-effect control and ±100 the full control effect
Target sequence (P16473 whole entry, looked up): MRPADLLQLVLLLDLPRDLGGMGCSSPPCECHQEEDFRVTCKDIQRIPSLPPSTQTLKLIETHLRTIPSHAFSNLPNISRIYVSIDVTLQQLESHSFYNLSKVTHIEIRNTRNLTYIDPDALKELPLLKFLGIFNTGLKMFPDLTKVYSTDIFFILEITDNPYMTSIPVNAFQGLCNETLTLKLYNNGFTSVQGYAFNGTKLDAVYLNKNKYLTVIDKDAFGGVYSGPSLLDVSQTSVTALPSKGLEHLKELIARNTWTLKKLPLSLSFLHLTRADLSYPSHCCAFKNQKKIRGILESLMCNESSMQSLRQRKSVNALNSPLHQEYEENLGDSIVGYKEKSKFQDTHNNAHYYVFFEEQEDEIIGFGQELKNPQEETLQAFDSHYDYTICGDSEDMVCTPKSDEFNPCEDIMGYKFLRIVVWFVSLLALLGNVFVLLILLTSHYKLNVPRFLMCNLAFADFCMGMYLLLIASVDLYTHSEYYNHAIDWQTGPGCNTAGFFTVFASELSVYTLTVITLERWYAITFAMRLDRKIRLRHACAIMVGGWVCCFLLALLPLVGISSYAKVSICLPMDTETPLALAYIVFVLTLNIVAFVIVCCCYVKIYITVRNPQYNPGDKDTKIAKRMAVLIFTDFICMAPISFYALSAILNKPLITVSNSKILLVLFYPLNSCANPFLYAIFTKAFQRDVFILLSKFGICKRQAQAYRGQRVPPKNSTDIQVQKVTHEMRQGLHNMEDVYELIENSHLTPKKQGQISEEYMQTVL
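TSHR-expressing cells, 200/well, pre-treated with compound, then stimulated with EC80 TSH (4nM final) for 2 hours at 37 deg C. cAMP measured by competitive HTRF: anti-cAMP cryptate antibody in lysis buffer plus cAMP-d2, read after 30 minutes at room temperature.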
gsp agonist – qHTS for Agonist of gsp, the Etiologic Mutation Responsible for Fibrous Dysplasia/McCune-Albright Syndrome: qHTS. actives 0.13% (n = 340,000). Potency, µM (series often up to 76.9 µM), for the others: at the highest dose activation (cAMP increase), most hits filed as activators. gsp mutant cells, cAMP HTRF, 30 min; active means well fitted activation curve with a large enough effect; inconclusive means small, poorly fitted or top-dose-only effect, or another doubt; inactive means no such curve, though single readings can be large or run the other way; cell line not stated here;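 further: phosphodiesterase inhibitor Ro 20-1724 added with compounds to block cAMP breakdown; potency means the concentration at half of the fitted maximal effect; nearly all actives have a fitted effect of over 60% in size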
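Cells stably selected in G418 were plated at 2000/well, grown 16-24 hr, then given compounds in DMSO with the PDE inhibitor […] (300 uM solution added) for 30 min at 37C; cAMP was read by HTRF.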
Active calls of the source: *; ? = inconclusive; . = no result shown; [ ] = another dose, or the depositor's remark.

SMILES | Pin1 inhibitor | TCR activator | gsp antagonist | TSHR antagonist | gsp agonist
COCCNC(=O)Cn1cc(S(=O)(=O)N2CCN(c3ccccc3F)CC2)c2ccccc2c1=O | -7.0% | 10.2% | -18.1% | 1.4 | ?
CCOc1ccc(-c2c(C(=O)N/N=C/c3c[nH]c4ccccc34)nnn2-c2nonc2N)cc1 | 28.4% | -2.0% | 25.1µM* | -3.9 | ?
CCCCOc1ccc2ccccc2c1C=O | -1.7% | -0.7% | ? | 7.2 | -10.9%
CCSc1ccccc1C(=O)Nc1ccc([N+](=O)[O-])cc1OC | 76.5% | 3.1% | 39.8µM* | -7.3 | -6.9%
O=C(COC(=O)c1n[nH]c2ccccc12)Nc1ccc(Cl)cc1[N+](=O)[O-] | -2.4% | -0.9% | -21.1% | -17.9 | -26.7%
CCCN(CCC)c1nc2ccccc2n2c(C)nnc12 | 5.0% | 1.5% | -30.9% | -8.6 | 9.0%
COc1ccc(-n2c(CCC(=O)O)ccc2-c2ccc(F)cc2)c(OC)c1 | 0.4% | -2.6% | 35.5µM* | -1.2 | -40.4%
CC(C(=O)N1CCN(Cc2ccc3c(c2)OCO3)CC1)c1ccc([N+](=O)[O-])cc1 (centres undefined) | 4.0% | -7.1% | 11.2µM* | -1.0 | -2.5%[15.4 µM]
Cc1ccc(S(=O)(=O)NC(C)C(=O)NC2CCCCCC2)cc1 (centres undefined) | 65.6% | 4.1% | 11.5% | 6.1 | -3.1%
COC(=O)c1ccccc1-n1c(CCC(=O)O)ccc1-c1ccc(F)cc1 | -0.9% | -0.1% | -15.4% | 3.2 | -84.0%
COc1cccc2cc(C(=O)Nc3ccc(F)cc3)c(=Nc3ccc(C(=O)O)cc3)oc12 | -1.5% | 2.7% | 11.2µM* | -13.1 | -23.6%
CCOC(=O)c1c(C)[nH]c(C)c1C(=O)COC(=O)/C=C/c1ccc(OC)cc1 | -5.5% | 3.5% | 10.1% | 6.3 | -5.0%
O=C(N/N=C/c1cccc(Br)c1)c1ccc(Cn2cc(Br)cn2)o1 | 0.6% | -11.2%[46.1 µM] | 35.5µM* | -6.5 | 35.5%[15.4 µM]
O=C1c2ccc([N+](=O)[O-])cc2NC(c2ccco2)N1/N=C/c1ccco1 (centres undefined) | 5.2% | -5.8% | -10.3% | 4.0 | -1.2%
COCCN(CCOC)c1nc(-c2ccc(C)cc2)nc2ccccc12 | -4.7% | . | 28.2µM* | 0.8 | -16.3%
CC(C)c1ccc(NC(=O)c2ccc3c(c2)C(=O)N(Cc2cccnc2)C3=O)cc1 | -19.8% | 10.6% | 35.5µM* | -25.5 | ?
O=C1NC(=S)S/C1=C/c1ccc(N2CCOCC2)o1 | ? | -3.4%[46.1 µM] | ? | -26.1 | 29.4%
Cc1cc(F)ccc1S(=O)(=O)Nc1nc2ccccc2nc1Cl | -16.2% | -7.3% | 9.3% | 5.9 | 22.4µM*
CCOC(=O)CN1CC23C=CC(O2)C(C(=O)NCCc2ccccc2)C3C1=O (centres undefined) | -5.0% | 8.2% | 3.8% | -7.0 | -3.2%
N#C/C(=N\Nc1ccc(F)cc1)C(=O)C1CC1 | -3.1% | -4.9% | -8.4% | 0.2 | 7.2%
Cc1[nH]c(=O)[nH]c(=O)c1NC(=O)c1sc2nc3c(C)cccc3cc2c1N | ? | 6.5%[46.1 µM] | -8.9% | -6.6 | 29.0%
O=C(c1cc(-c2ccncc2)nc2ccc(Br)cc12)N1CCN(Cc2ccc3c(c2)OCO3)CC1 | -0.6% | . | 28.2µM* | -4.1 | 18.7%[15.4 µM]
CCOC(=O)N/N=C/c1cc(OC)c(O)c(OC)c1 | 7.4% | 1.3%[46.1 µM] | 2.2% | -1.5 | -0.9%
CC(=O)Nc1cc(OC(C)=O)c2nonc2c1OC(C)=O | ? | 2.0% | 7.7% | -74.4* | -6.4%
O=C(CCOc1ccccc1)Nc1cccc([N+](=O)[O-])c1 | 0.1% | 6.7% | -3.7% | 21.9 | 17.9%
SMILES | Pin1 inhibitor | TCR activator | gsp antagonist | TSHR antagonist | gsp agonist
Cc1cc(SCC(=O)N/N=C/c2ccc(O)cc2O)nc2ccccc12 | 31.3% | 1.5% | 35.5µM* | -22.8 | ?
Nc1nonc1-n1nnc(C(=O)N/N=C/c2cccnc2)c1-c1cccs1 | -0.1% | 6.0% | 0.9% | -11.2 | -40.9%
O=C(C1=C(O)C(=O)N(CCN2CCOCC2)C1c1cccc(O)c1)c1cc2ccccc2o1 (centres undefined) | -3.3% | 2.4% | 11.2% | 10.6 | ?
Cc1cc(C(=O)CSc2nc3ccccc3c(=O)[nH]2)c(C)n1CC1CCCO1 (centres undefined) | 0.5% | . | 35.5µM* | -30.5 | 5.6%[15.4 µM]
N#Cc1c(NCCN)nc(NCc2ccccc2)c2c1CCN(Cc1ccccc1)C2 | 7.2% | 1.9% | -3.7% | -0.5 | 5.9%
CC(C)(C)c1ccc(C(=O)Nc2sc3c(c2C#N)CCC(C(C)(C)C)C3)cc1 (centres undefined) | -1.9% | . | . | . | .
Cc1nc2cc(-c3cccs3)[nH]n2c(=O)c1C | 4.2% | -6.0% | 6.0% | . | -0.3%
C=CCOc1cccc(C2C(C(=O)c3ccco3)=C(O)C(=O)N2Cc2cccnc2)c1 (centres undefined) | -8.2% | -8.7% | 7.1% | -12.0 | 7.4%[15.4 µM]
Fc1ccccc1CSc1ncnc2c1ncn2C1CCCO1 (centres undefined) | -0.7% | -4.9% | 5.0% | . | 3.8%
O=C1O/C(=C/c2ccccc2)c2ccccc21 | -9.3% | -12.1%[46.1 µM] | -4.4% | -0.1 | -10.3%[15.4 µM]
COC(=O)c1c(NC(=O)C2CCCCC2C(=O)O)sc2c1CCCCC2 (centres undefined) | 4.7% | -4.2% | -27.4% | -14.5 | 26.4%[15.4 µM]
CN(Cc1ccccc1)S(=O)(=O)c1ccc(OCC(=O)NCc2ccccn2)cc1 | -0.3% | -0.1% | -3.4% | -103.8* | -47.0%
Nc1nc(SCC(=O)Nc2cc(Cl)ccc2Cl)n[nH]1 | 5.2% | -4.2% | 0.1% | -24.4 | -15.6%
C[C@H]1CN([C@@H](C)CO)C(=O)c2cc(Br)cnc2O[C@H]1CN(C)C(=O)c1cccnc1 | . | . | . | . | 31.6µM*

Compound activity from PubChem.
